Assay outcomes from PubChem.
Sampled rows, rich in hits. Any-hit rate of the full collection: about 1.5%.
FEN1 inh-1 = blocks human flap endonuclease 1; AID 588795; Recombinant FEN1 flap cleavage, fluorescence, 15 min; P39748; 0.35% of 390,000 active; Potency, µM (series often up to 114 µM), without a hit: at the top dose activity change, negative = inhibition, usual class: inhibitors; also: potency is read from the fitted curve at half-maximal effect; % is scaled to controls: 0 for no effect and ±100 for the full control effect; nearly all actives have a fitted effect of over 65% in size
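Reaction started by adding substrate (50 nM final) to 10 nM enzyme after 15 min room-temperature compound preincubation. Reads at 0 and 15 min, with data normalized and fitted to a four-parameter Hill equation.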
PGK inhibitor = T. brucei PGK inhibition. P07378. PGK/GAPDH coupled, Kinase-Glo luminescence, 60 min. Potency, µM (top dose mostly 57.5 µM), without a hit: at the highest dose activity change, negative = inhibition, most hits filed as inhibitors. 0.043% of 380,000 active; also: potency is read from the fitted curve at half-maximal effect; % is scaled to controls: 0 for no effect and ±100 for the full control effect; nearly all actives have a fitted effect of over 60% in size
Target sequence (P07378 whole entry, looked up): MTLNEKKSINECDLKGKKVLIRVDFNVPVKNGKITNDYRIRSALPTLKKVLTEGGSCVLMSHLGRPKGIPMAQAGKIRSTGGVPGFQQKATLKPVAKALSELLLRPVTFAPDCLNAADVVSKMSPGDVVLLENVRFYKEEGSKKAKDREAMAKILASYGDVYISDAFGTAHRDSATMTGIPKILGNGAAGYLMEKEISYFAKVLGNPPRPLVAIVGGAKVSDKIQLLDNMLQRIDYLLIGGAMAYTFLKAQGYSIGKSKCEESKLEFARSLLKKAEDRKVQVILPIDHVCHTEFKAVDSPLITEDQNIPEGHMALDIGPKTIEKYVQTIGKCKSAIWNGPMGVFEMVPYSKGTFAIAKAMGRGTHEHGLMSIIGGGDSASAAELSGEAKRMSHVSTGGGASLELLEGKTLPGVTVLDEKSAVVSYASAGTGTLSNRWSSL
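Recombinant glycosomal PGK reaction used 1,3-bisphosphoglycerate generated in-well by GAPDH (100nM final) in 100mM TEA pH 7.6, 5mM MgCl2, 0.01% Tween-20. After 60 minutes at room temperature, ATP was read by Kinase-Glo Plus luminescence end-point.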
WRN helicase inh = inhibitors of human WRN helicase. WRN helicase unwinding, fluorescent forked duplex, kinetic. Potency, µM (top dose mostly 114 µM), without a hit: at the top dose activity change, negative = inhibition, actives largely listed as inhibitors. 0.46% of 360,000 active; also: potency is read from the fitted curve at half-maximal effect; % is scaled to controls: 0 for no effect and ±100 for the full control effect; nearly all actives have a fitted effect of over 55% in size
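WRN at 20 nM final was preincubated with compound for 15 min at room temperature; reaction started with 100 nM forked duplex oligonucleotide carrying fluorophore and quencher plus 2 mM ATP (final). Unwinding followed kinetically by red fluorescence (ex 525/em 598 nm).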
TDP1 block = inhibitors of human tyrosyl-DNA phosphodiesterase TDP1; Q9NUW8; recombinant TDP1, AlphaScreen DNA substrate cleavage; Potency, µM (series often up to 130 µM), without a hit: at the top dose activity change, negative = inhibition, actives largely listed as inhibitors; 0.28% of 350,000 active; AID 485290; also: potency is read from the fitted curve at half-maximal effect; % is scaled to controls: 0 for no effect and ±100 for the full control effect; nearly all actives have a fitted effect of over 40% in size
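Tdp1 1 nM final; 15 min RT w/ cpd; substrate 15 nM, 5 min; beads 10 ug/ml, 10 min; AlphaScreen read. Neg ctrl: no enzyme.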
Tb PFK inh = blocks T. brucei phosphofructokinase | O15648 | T. brucei PFK, ADP-Glo luminescence | Potency, µM (top dose mostly 57.5 µM), inactives show at the highest dose activity, negative = inhibition, hits mostly inhibitors | 0.17% of 330,000 active;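 also: potency is read from the fitted curve at half-maximal effect; 0% = uninhibited 1x PFK enzyme wells and -100% = no-enzyme wells; nearly all actives have a fitted effect of over 60% in size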
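PFK 1.25 nM, F6P 0.5 mM, ATP 0.1 mM, 0.1 M TEA pH 8.0, 5 mM MgCl2, 0.01% Tween20, 0.1% BSA; 45 min RT. ADP-Glo readout. qHTS titration up to 57 uM; curves fitted, compounds curve-classed.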
PI5P4Ka inh = blocks human PI5P4K alpha kinase activity. AID 652105. P48426. 1.2% of 330,000 active. PI5P4Kalpha enzyme, ADP-Glo luminescence, 60 min; stronger effect = lower value. max response, %; active = max response of -50% or lower; inconclusive = between -30% and -50%; inactive = -30% or higher; also: value at the top dose of about 77 µM; % is scaled to controls: 0 for no effect and ±100 for the full control effect
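Compounds were pin-transferred onto PI5P4Kalpha and substrate in HEPES pH 7.4 buffer with EGTA, CHAPS and 5% DMSO. ATP (5 microM final) started the reaction, which ran 60 minutes at room temperature before ADP-Glo detection.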
FEN1 inh-2 = FEN1 inhibition, cherry-pick retest | FEN1 flap cleavage, TAMRA/BHQ2 fluorogenic DNA substrate | 79% of 880 active | shares compounds with FEN1 inh-1 | Potency, µM, hits mostly inhibitors; also: potency is read from the fitted curve at half-maximal effect; nearly all actives have a fitted effect of over 60% in size
An asterisk follows results filed as active; i = inactive; ? = inconclusive; / = no result shown; [ ] = dose if it differs, or a comment. Unless noted, calls follow the shape of the dose curve; as a rule, active = well fitted curve in the direction sought with a large enough effect; inconclusive = small, poorly fitted or top-dose-only effect, or another doubt; inactive = no such curve, though single readings can be large; an effect the other way counts as inactive or inconclusive.

SMILES	FEN1 inh-1	PGK inhibitor	WRN helicase inh	TDP1 block	Tb PFK inh	PI5P4Ka inh	FEN1 inh-2
Cc1ccc(NC(=O)CN2C(=O)S/C(=C\c3ccc(OCC(=O)O)c(Br)c3)C2=O)cc1	?	?	?	/	0%	?	?
Cc1ccc2oc(=O)c(/C=C(\O)C(C)(C)C)nc2c1	50µM*	i	-8%	8%	1%	-6	34*
Cc1ccc(C(O)c2ncc(-c3ccccc3F)[nH]2)c(C)c1 (centres undefined)	/	/	-5%	/	/	-1	/
N#Cc1c(NC(=O)CCC(=O)O)sc2c1CCCC2	1%	-1%	0%	-2%	14%	-1	/
CC(C)(C)OC(=O)Cc1nnc(-c2nc3ccccc3[nH]2)o1	/	/	/	-12%	/	/	/
C=CCOC(=O)C(C(C)=O)C(NC(=O)OC)c1cccs1 (centres undefined)	/	/	/	4%[21 µM]	/	/	/
CC(C)(C)OC(=O)CC(=O)NNC(=O)c1nc2ccccc2[nH]1	/	/	/	-2%	/	/	/
O=C(OCc1nnc(-c2ccccc2)o1)c1ccc([N+](=O)[O-])s1	?	-16%	31%	3%[56.1 µM]	4%	1	4.8*
COC(=O)c1ccc(N2NC(=O)/C(=C/c3ccc(OC)c(OC)c3)C2=O)cc1	2%	i	-24%[11.6 µM]	/	-1%	-18	/
CCOc1ccc(Nc2nc3ccccc3c(=O)s2)cc1	-6%	-4%	-4%	/	1%	-6	/
CN(C)CCNc1ccc2ncn3c4ccc(O)cc4c(=O)c1c23	8.9µM*	i	?	/	/	0	4.8*
CC(Oc1ccc2c(-c3ccccc3)cc(=O)oc2c1)C(=O)NCCCn1ccnc1 (centres undefined)	22%	1%	1%	/	5%	-2	/
CCc1ccc2nc(N=C(N)N)nc(C)c2c1	?	-4%	79%	2%	-7%	-2	/
CCCN1CNc2c(c(=O)[nH]c(=S)n2CCc2ccc(OCC)c(OCC)c2)C1	5%	/	/	1%	/	/	/
O=C(O)C(c1ccccc1)N1C(=O)/C(=C\c2ccc(O)c(O)c2)SC1=S (centres undefined)	?	?	32µM*	/	?	?	30*
CCOC(=O)c1cc2c(=O)n3ccccc3nc2n(Cc2ccco2)c1=NC(=O)c1c(F)cccc1Cl	-29%	-9%	/	6%	/	/	?
O=c1[nH]c(=S)[nH]c2c1C(c1ccc(Br)cc1)c1c([nH]c(=S)[nH]c1=O)O2	18µM*	?	14µM*	/	?	-75*	2.1*
CC1CCc2nc(-c3cc4ccc(O)cc4oc3=O)sc2C1 (centres undefined)	-13%	/	/	0%	/	/	/
CN(C)CCc1cc2c(c3c1ccc1ccccc13)OCO2	?	i	-5%	6%	17%	6	21*
c1nc(N2CCC(N3CCCC3)CC2)c2cc(-c3ccc4c(c3)OCO4)ccc2n1	/	/	/	/	/	/	34*
CCCn1c(SCc2ccccc2)nc2c1c(=O)[nH]c(=O)n2C	-8%	-7%	-32%	2%	-8%	-10	/
Nc1ccc2cc3[nH]c4cc(N)ccc4c3nc2c1	11µM*	-14%	25µM*	/	/	-59*	12*
COc1ccccc1CNC(=O)COC(=O)c1ccc([N+](=O)[O-])o1	?	7%	4%[11.6 µM]	1%[56.1 µM]	-10%	7	30*
CCOC(=O)c1cc2c(=Cc3ccc(N(C)C)cc3)c3ccccc3n2[n+]1C	22µM*	i	16µM*	/	/	-15	34*
Cc1c(Cl)cccc1N=Cc1ccc([N+](=O)[O-])s1	14µM*	-16%	-17%	2%	-7%	/	13*
